# What was measured:
# Experiment in all cases: DAPPL (digital affinity profiling via proximity ligation, sequencing); 10 mM Tris-HCl pH 7.5, 50 mM NaCl, 1 mM DTT, 4% glycerol, room temperature, 30 min; GST-TFs on glutathione beads, 16-mer random dsDNA library, 0.1% formaldehyde crosslink after washing; high values mean tight binding
# FLI1 = molecular target: T1, FLI1 (Homo sapiens, UniProt Q01543 1-452); details: protein: recombinant; tags: N-terminal GST; dsDNA, one strand shown
# T1 sequence: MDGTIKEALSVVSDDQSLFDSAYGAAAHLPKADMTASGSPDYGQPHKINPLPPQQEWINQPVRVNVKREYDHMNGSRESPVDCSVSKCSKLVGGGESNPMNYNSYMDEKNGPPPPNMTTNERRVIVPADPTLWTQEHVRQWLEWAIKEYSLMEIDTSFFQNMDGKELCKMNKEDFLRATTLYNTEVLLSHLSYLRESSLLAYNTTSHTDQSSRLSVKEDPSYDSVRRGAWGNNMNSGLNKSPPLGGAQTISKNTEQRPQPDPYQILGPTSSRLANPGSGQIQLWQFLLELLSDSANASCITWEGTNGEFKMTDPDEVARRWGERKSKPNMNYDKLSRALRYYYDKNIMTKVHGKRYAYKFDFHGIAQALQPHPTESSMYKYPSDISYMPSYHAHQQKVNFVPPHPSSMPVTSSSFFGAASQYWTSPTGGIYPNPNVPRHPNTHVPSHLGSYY
# Summary of the method: (§1)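 The binding signal reported is, for every hexamer, its read frequency for a factor over its read frequency for the tag-only sample. Reads came from pools of yeast-expressed, GST-fused human transcription factors on glutathione beads, barcoded with DNA and mixed with that sample, which were incubated with 200 nmole of a random double-stranded 16-mer DNA library in Tris/NaCl/DTT/glycerol buffer at room temperature for 30 min. After washing, the pools were crosslinked with 0.1% formaldehyde, proximity-ligated with BsaI/T4 ligase for 1 h at 37 °C, PCR-amplified and sequenced on an Illumina NextSeq500.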
# ELK1 = molecular target: T2, ELK1 (Homo sapiens, UniProt P19419 1-428); details: protein: recombinant; tags: N-terminal GST; dsDNA, one strand shown
# T2 sequence: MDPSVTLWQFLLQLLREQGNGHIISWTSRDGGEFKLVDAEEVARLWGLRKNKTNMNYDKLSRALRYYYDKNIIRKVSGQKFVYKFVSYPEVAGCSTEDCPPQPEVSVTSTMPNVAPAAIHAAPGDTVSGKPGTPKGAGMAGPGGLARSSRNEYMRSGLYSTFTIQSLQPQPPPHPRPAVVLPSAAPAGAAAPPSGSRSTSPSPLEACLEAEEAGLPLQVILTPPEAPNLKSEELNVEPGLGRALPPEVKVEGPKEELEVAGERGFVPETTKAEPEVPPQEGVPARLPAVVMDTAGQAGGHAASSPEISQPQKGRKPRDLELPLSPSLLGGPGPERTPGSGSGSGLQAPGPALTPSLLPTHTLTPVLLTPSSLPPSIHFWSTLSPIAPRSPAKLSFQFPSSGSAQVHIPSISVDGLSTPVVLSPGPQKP
# Summary of the method: as §1
# GABPA = molecular target: T3, GABPA (Homo sapiens, UniProt Q06546 1-454); details: protein: recombinant; tags: N-terminal GST; dsDNA, one strand shown
# T3 sequence: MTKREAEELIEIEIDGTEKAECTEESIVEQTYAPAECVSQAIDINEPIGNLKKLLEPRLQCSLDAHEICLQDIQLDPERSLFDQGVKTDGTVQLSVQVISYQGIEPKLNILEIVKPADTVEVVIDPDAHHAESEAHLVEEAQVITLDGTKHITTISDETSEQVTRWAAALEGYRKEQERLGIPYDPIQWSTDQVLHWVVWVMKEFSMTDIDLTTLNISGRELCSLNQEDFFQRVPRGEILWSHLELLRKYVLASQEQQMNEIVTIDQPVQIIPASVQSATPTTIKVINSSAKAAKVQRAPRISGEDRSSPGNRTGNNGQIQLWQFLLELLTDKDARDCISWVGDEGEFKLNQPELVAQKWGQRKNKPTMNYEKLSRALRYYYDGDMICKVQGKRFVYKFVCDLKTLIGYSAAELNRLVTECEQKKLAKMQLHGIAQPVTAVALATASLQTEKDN
# Summary of the method: as §1
# ERG = molecular target: T4, ERG (Homo sapiens, UniProt P11308 1-479); details: protein: recombinant; tags: N-terminal GST; dsDNA, one strand shown
# T4 sequence: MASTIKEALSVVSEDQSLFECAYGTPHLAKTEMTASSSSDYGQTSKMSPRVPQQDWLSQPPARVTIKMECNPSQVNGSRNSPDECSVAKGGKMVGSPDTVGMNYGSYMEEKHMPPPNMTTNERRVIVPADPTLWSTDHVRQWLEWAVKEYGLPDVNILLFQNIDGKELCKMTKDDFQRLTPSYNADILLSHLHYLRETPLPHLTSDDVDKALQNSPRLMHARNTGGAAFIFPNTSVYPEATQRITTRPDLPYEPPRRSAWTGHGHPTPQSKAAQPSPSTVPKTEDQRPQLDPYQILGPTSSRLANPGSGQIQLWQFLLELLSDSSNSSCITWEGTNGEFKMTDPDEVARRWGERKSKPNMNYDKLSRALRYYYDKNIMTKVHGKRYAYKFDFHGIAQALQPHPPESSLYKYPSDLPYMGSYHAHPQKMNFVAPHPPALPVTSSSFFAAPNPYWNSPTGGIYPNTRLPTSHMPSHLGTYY
# Summary of the method: as §1
# ELF1 = ELF1 (Homo sapiens, UniProt P32519 1-619); details: protein: recombinant; tags: N-terminal GST; dsDNA, one strand shown
# Summary of the method: as §1
# EHF = molecular target: T5, EHF (Homo sapiens, UniProt Q9NZC4 1-300); details: protein: recombinant; tags: N-terminal GST; dsDNA, one strand shown
# T5 sequence: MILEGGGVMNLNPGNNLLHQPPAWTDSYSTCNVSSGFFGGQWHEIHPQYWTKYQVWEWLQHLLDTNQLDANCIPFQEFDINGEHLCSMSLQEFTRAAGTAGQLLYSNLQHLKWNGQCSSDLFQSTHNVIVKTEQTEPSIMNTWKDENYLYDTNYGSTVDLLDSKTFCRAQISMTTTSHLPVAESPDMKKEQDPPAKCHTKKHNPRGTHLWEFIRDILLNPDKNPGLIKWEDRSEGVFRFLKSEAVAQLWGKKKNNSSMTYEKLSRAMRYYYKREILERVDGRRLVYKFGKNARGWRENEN
# Summary of the method: as §1
# SPI1 = SPI1 (Homo sapiens, UniProt P17947 1-270); details: protein: recombinant; tags: N-terminal GST; dsDNA, one strand shown
# Summary of the method: as §1
# SPIB = SPIB (Homo sapiens, UniProt Q01892 1-262); details: protein: recombinant; tags: N-terminal GST; dsDNA, one strand shown
# Summary of the method: as §1
# ELK3 = molecular target: T6, ELK3 (Homo sapiens, UniProt P41970 1-407); details: protein: recombinant; tags: N-terminal GST; dsDNA, one strand shown
# T6 sequence: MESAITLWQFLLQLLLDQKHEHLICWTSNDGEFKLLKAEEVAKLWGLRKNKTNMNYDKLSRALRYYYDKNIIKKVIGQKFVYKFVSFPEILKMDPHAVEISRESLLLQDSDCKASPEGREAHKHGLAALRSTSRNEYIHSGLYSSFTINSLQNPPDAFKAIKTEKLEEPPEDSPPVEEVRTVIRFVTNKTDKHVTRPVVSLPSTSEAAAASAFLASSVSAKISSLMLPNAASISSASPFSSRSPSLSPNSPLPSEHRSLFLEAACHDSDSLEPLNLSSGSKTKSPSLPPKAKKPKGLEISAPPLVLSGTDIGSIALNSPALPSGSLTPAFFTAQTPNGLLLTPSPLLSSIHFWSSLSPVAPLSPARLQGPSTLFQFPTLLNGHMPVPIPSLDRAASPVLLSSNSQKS
# Summary of the method: as §1
# FEV = molecular target: T7, FEV (Homo sapiens, UniProt Q99581 1-238); details: protein: recombinant; tags: N-terminal GST; dsDNA, one strand shown
# T7 sequence: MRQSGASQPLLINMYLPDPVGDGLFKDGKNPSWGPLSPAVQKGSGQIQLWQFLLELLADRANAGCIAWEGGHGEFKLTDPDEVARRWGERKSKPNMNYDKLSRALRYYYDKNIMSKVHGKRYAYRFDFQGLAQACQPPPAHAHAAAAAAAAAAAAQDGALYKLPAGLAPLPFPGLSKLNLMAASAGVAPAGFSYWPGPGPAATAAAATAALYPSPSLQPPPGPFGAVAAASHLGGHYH
# Summary of the method: as §1
# ETV5 = ETV5 (Homo sapiens, UniProt P41161 1-510); details: protein: recombinant; tags: N-terminal GST; dsDNA, one strand shown
# Summary of the method: as §1
# HSF1 = HSF1 (Homo sapiens, UniProt Q00613 1-529); details: protein: recombinant; tags: N-terminal GST; chain copies: 3; dsDNA, one strand shown
# Summary of the method: as §1
# ELF4 = ELF4 (Homo sapiens, UniProt Q99607 1-663); details: protein: recombinant; tags: N-terminal GST; dsDNA, one strand shown
# Summary of the method: as §1
# ELK4 = molecular target: T8, ELK4 (Homo sapiens, UniProt P28324-2 1-405); details: protein: recombinant; tags: N-terminal GST; dsDNA, one strand shown
# T8 sequence: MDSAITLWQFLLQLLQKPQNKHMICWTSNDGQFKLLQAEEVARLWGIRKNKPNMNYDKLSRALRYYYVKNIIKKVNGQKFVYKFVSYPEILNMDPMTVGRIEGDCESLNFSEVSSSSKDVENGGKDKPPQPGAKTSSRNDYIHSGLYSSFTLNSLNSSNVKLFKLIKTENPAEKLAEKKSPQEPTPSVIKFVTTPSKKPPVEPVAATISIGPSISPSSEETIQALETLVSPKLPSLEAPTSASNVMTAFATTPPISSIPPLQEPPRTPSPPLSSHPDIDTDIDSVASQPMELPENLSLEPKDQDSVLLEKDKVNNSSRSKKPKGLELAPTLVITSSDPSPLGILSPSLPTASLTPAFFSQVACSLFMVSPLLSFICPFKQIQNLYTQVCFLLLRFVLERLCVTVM
# Summary of the method: as §1
# ETV2 = molecular target: T9, ETV2 (Homo sapiens, UniProt O00321 1-342); details: protein: recombinant; tags: N-terminal GST; dsDNA, one strand shown
# T9 sequence: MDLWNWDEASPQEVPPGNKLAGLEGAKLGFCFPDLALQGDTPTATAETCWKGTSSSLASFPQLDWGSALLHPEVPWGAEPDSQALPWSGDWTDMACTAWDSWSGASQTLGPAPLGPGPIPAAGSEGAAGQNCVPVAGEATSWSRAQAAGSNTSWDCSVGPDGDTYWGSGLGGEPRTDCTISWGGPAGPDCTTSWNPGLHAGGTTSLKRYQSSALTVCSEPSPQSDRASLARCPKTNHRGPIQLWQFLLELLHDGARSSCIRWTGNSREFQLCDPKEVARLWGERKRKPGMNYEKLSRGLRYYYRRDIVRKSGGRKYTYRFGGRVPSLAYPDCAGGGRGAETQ
# Summary of the method: as §1
# ELF3 = molecular target: T10, ELF3 (Homo sapiens, UniProt P78545 1-371); details: protein: recombinant; tags: N-terminal GST; dsDNA, one strand shown
# T10 sequence: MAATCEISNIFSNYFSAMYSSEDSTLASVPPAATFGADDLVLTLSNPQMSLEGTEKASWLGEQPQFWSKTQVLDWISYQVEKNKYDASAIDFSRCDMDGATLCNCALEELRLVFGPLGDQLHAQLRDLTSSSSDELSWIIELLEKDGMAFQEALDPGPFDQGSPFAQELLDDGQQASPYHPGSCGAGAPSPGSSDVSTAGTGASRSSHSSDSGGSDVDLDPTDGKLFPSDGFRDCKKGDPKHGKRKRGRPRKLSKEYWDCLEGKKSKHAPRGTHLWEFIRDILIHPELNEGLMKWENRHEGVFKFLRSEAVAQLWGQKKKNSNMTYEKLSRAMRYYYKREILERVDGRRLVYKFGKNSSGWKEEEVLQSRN
# Summary of the method: as §1
# CRX = CRX (Homo sapiens, UniProt O43186 1-299); details: protein: recombinant; tags: N-terminal GST; dsDNA, one strand shown
# Summary of the method: as §1
# ETV1 = ETV1 (Homo sapiens, UniProt P50549 1-477); details: protein: recombinant; tags: N-terminal GST; dsDNA, one strand shown
# Summary of the method: as §1
# ELF4, sequence (Q99607 whole entry): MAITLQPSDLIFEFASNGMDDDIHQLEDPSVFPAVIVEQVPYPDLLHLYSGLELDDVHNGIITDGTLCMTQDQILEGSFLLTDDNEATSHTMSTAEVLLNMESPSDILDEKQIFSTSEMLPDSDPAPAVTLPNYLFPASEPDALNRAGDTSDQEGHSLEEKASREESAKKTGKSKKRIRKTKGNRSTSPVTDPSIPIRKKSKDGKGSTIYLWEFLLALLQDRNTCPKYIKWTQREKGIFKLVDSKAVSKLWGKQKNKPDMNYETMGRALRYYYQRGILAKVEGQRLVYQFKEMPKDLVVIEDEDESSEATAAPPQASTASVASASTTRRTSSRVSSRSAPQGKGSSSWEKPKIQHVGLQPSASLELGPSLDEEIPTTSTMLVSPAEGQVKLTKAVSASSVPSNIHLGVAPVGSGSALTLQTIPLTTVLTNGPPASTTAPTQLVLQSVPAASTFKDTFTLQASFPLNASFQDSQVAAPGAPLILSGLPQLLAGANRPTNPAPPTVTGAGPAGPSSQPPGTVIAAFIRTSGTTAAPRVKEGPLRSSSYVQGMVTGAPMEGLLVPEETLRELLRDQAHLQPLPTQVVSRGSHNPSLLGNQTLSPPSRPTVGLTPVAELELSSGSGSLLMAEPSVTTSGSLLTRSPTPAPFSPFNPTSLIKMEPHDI
# SPIB, sequence (Q01892 whole entry): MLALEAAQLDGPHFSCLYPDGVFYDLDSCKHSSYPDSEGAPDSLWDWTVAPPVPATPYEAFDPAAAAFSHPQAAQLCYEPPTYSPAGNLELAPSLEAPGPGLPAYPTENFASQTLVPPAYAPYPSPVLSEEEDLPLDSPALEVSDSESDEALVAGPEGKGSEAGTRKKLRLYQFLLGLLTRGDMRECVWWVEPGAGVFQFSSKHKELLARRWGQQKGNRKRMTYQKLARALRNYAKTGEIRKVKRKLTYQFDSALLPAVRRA
# ETV1, sequence (P50549 whole entry): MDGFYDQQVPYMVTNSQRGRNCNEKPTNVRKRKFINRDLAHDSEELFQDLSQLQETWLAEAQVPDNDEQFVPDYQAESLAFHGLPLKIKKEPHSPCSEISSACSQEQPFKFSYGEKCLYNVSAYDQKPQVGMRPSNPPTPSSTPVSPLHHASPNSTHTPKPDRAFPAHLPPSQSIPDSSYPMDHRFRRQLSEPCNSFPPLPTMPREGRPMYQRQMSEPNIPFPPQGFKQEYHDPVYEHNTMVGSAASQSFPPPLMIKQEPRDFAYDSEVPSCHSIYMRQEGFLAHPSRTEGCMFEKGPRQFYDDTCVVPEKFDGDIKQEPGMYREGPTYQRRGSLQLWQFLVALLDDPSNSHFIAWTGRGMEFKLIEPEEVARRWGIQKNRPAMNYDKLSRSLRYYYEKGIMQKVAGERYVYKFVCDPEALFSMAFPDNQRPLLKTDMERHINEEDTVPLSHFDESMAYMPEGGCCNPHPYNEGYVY
# HSF1, sequence (Q00613 whole entry): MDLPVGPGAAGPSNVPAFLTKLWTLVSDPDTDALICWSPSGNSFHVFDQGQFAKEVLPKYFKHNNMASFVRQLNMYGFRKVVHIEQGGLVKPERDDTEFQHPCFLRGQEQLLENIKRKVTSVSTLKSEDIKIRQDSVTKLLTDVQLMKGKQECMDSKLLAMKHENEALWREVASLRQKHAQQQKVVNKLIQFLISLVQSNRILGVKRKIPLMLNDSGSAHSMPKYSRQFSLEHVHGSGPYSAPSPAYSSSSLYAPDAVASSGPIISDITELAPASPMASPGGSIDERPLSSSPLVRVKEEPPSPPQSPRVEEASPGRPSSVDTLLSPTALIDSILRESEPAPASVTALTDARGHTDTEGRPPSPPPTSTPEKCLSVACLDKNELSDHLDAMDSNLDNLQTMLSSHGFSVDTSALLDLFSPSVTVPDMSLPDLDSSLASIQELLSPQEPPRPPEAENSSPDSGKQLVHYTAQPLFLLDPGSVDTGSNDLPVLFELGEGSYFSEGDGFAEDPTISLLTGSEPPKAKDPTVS
# ELF1, sequence (P32519 whole entry): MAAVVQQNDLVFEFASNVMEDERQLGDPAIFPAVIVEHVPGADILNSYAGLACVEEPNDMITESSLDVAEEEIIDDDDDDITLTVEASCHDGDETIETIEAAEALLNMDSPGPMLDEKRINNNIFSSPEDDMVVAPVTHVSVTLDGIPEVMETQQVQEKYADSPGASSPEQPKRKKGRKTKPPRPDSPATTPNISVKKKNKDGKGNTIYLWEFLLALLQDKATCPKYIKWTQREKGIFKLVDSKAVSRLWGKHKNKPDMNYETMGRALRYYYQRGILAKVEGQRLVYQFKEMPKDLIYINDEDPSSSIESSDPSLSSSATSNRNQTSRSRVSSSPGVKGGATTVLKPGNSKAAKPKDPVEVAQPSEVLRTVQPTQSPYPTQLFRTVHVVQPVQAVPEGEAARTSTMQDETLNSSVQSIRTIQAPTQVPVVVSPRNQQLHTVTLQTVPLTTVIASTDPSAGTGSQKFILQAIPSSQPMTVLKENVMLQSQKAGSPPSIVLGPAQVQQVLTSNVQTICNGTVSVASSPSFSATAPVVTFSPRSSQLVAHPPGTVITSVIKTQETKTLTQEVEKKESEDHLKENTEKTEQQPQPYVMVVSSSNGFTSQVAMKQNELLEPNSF
# CRX, sequence (O43186 whole entry): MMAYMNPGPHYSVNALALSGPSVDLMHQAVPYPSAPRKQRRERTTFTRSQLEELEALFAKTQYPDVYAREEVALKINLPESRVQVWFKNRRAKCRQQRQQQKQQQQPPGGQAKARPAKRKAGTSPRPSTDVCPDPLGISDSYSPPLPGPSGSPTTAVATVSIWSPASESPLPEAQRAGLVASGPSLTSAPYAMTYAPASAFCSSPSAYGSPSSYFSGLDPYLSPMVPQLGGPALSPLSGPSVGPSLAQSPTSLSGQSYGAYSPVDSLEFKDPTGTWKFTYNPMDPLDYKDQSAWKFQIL
# ETV5, sequence (P41161 whole entry): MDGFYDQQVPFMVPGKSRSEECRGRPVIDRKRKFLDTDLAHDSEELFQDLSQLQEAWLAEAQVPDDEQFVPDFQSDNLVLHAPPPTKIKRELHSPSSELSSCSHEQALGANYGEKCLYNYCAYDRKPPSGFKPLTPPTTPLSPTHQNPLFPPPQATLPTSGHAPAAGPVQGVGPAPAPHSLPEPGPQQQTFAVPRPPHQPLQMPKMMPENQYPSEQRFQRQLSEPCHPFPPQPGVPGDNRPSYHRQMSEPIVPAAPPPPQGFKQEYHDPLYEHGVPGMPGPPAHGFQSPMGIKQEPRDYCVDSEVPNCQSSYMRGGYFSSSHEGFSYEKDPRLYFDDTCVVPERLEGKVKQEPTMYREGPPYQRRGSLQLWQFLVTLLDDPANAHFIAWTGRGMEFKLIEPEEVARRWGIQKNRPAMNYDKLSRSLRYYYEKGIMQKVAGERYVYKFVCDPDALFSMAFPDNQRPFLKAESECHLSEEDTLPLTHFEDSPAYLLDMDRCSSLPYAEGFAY
sequence,measurement,setting,value
ACAAAA,binding signal,FLI1,"1.14 fold enrichment (6-mer frequency, TF over GST control)"
same,binding signal,ELK1,"1.11 fold enrichment (6-mer frequency, TF over GST control)"
same,binding signal,GABPA,"1.15 fold enrichment (6-mer frequency, TF over GST control)"
same,binding signal,ERG,"1.18 fold enrichment (6-mer frequency, TF over GST control)"
same,binding signal,ELF1,"1.16 fold enrichment (6-mer frequency, TF over GST control)"
same,binding signal,EHF,"1.21 fold enrichment (6-mer frequency, TF over GST control)"
same,binding signal,SPI1,"1.22 fold enrichment (6-mer frequency, TF over GST control)"
same,binding signal,SPIB,"1.14 fold enrichment (6-mer frequency, TF over GST control)"
same,binding signal,ELK3,"1.16 fold enrichment (6-mer frequency, TF over GST control)"
same,binding signal,FEV,"1.19 fold enrichment (6-mer frequency, TF over GST control)"
same,binding signal,ETV5,"1.17 fold enrichment (6-mer frequency, TF over GST control)"
same,binding signal,HSF1,"1.09 fold enrichment (6-mer frequency, TF over GST control)"
same,binding signal,ELF4,"1.16 fold enrichment (6-mer frequency, TF over GST control)"
same,binding signal,ELK4,"1.15 fold enrichment (6-mer frequency, TF over GST control)"
same,binding signal,ETV2,"1.11 fold enrichment (6-mer frequency, TF over GST control)"
same,binding signal,ELF3,"1.04 fold enrichment (6-mer frequency, TF over GST control)"
same,binding signal,CRX,"1.05 fold enrichment (6-mer frequency, TF over GST control)"
same,binding signal,ETV1,"1.13 fold enrichment (6-mer frequency, TF over GST control)"
